This is a sample that favours compounds with a hit; in the whole collection about 5.3% have one here.
JMJD2A Tudor: JMJD2A Tudor domain (human) inhibition. 390,000 tested, 4.4% active. Potency, µM (doses to about 114 µM), for the others: top-dose activity change, negative = inhibition, usual class: inhibitors. AlphaScreen JMJD2A-Tudor / H3K4me3 peptide binding; note: potency is the fitted concentration of half-maximal effect; % is set by controls: 0 for no effect and ±100 for the full control effect; nearly all actives have a fitted effect of over 50% in size
BAZ2B block: blocks human BAZ2B; 360,000 tested, 4.4% active; AID 504333; Q9UIF8; Potency, µM (series often up to 114 µM), for inactives: top-dose activity change, negative = inhibition, usual class: inhibitors; AlphaScreen BAZ2B-H3K14Ac peptide displacement; note: potency is the fitted concentration of half-maximal effect; % is set by controls: 0 for no effect and ±100 for the full control effect; nearly all actives have a fitted effect of over 60% in size
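Multi-concentration screen (max 110 uM) measuring displacement of acetylated histone H3 peptide from BAZ2B by AlphaScreen, using 50 nM protein, 50 nM peptide and 10 ug/mL streptavidin donor plus Ni-chelate acceptor beads.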
CtBP-E1A inh: inhibitors of CtBP/E1A interaction | 340,000 tested, 0.49% active | activity change, % (no concentration beside the values) | AlphaScreen GST-E1A/His-CtBP binding, 1536-well; active compounds read low; in the data active = activity change below about -65%; inconclusive = mostly about -30% to -63%; note: % is set by controls: 0 for no effect and ±100 for the full control effect
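AlphaScreen with 125 nM GST-E1A and 125 nM His-CtBP (5X stocks) in Tris pH 8.0, 300 mM NaCl, BSA, Tween 20, TCEP. Compounds preincubated 2 h at 37 deg C, then glutathione donor/nickel acceptor beads added for 1 h at 37 deg C in dark.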
TDP1 inh: TDP1 (human) enzyme inhibition | AID 485290 | recombinant TDP1, AlphaScreen DNA substrate cleavage | Potency, µM (top dose mostly 130 µM), inactives show at the top dose activity change, negative = inhibition, actives largely listed as inhibitors | Q9NUW8 | 350,000 tested, 0.28% active; note: potency is the fitted concentration of half-maximal effect; % is set by controls: 0 for no effect and ±100 for the full control effect; nearly all actives have a fitted effect of over 40% in size
Target sequence (Q9NUW8 whole entry, looked up): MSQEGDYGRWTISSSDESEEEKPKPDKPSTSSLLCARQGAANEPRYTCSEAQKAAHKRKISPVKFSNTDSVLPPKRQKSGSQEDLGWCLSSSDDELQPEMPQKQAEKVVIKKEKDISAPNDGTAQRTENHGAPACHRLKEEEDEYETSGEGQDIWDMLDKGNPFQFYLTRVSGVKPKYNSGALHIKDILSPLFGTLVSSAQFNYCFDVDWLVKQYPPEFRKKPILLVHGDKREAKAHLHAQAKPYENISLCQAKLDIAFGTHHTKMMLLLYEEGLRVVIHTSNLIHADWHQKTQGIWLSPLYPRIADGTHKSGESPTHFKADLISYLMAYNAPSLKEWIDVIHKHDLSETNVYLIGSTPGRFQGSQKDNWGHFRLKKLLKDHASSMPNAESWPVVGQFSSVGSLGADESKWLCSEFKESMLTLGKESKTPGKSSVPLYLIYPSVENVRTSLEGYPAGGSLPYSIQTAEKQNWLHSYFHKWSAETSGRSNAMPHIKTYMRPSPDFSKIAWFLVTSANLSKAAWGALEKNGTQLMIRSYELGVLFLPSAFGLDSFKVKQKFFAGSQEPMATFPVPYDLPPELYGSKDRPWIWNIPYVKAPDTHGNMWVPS
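Here, a 5' biotin and 3' phosphotyrosine-FITC DNA oligonucleotide reports Tdp1 activity: intact substrate bridges AlphaScreen beads, while cleavage leaves a 3' phosphate and drops signal. All incubations at room temperature.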
HP1b chromo inh: blocks HP1-beta chromodomain binding to methylated histone tails; AlphaScreen HP1-beta / biotin-H3K9me3 peptide binding; Potency, µM (highest dose often 114 µM), inactives show at the top dose activity change, negative = inhibition, usual class: inhibitors; 390,000 tested, 0.56% active; AID 540317; note: potency is the fitted concentration of half-maximal effect; nearly all actives have a fitted effect of over 70% in size
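AlphaScreen: HP1-beta (50 nM) preformed 30 min with biotin-H3(1-18)K9me3 peptide (50 nM) in PBS pH 7.4, 0.01% Tween-20. Compound added for 30 min at RT, then streptavidin donor/nickel chelate acceptor beads (10 ug/mL) for 30 min.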
Six1-Eya2 inh: Six1/Eya2 interaction inhibition; AlphaScreen GST-Six1/His-Eya2 binding, biochemical; active compounds read low; activity change, % (no concentration beside the values); 360,000 tested, 0.56% active; in the data active = activity change below about -65%; inconclusive = mostly about -30% to -63%; note: % is set by controls: 0 for no effect and ±100 for the full control effect
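Homogeneous AlphaScreen proximity assay pairing GST-Six1 with His-tagged Eya2 (added as 5X mix: 250 nM and 500 nM) in 50 mM Tris pH 8.0, 300 mM NaCl, 1 mM TCEP. Glutathione donor and nickel acceptor beads; 1 h, 37 °C, dark.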
An asterisk follows results filed as active; [ ] = dose if it differs, or a comment. Unless noted, calls come from the whole dose curve; as a rule, active = well fitted inhibition curve with a large enough effect; inconclusive = small, poorly fitted or top-dose-only effect; inactive = no such curve, though single readings can be large or run the other way.

Results for O=C(CSc1nc2ccccc2c(=O)[nH]1)c1ccc(O)c(O)c1 ?
JMJD2A Tudor: 56µM*; BAZ2B block: -8%; CtBP-E1A inh: -2; TDP1 inh: -7%; HP1b chromo inh: -58%; Six1-Eya2 inh: -20

What do the screens show for `CC(C)(C)C1CCc2c(sc3nc(-c4cc5cc(Cl)ccc5oc4=O)[nH]c(=O)c23)C1` (stereo unspecified)?
JMJD2A Tudor: -13%; BAZ2B block: -7%; TDP1 inh: -1%; HP1b chromo inh: -4%

Results for CCC(=O)N1CCc2cc(Br)cc(S(=O)(=O)NCCc3ccc(OC)c(OC)c3)c21 ?
JMJD2A Tudor: 1%; BAZ2B block: 0%; TDP1 inh: 9%; HP1b chromo inh: 40%

Results for C/C=C/c1ccc(OCCN2CCc3ccccc3C2)c(OC)c1 ?
JMJD2A Tudor: 0.89µM*; BAZ2B block: inconclusive; CtBP-E1A inh: -6; TDP1 inh: -3%; HP1b chromo inh: inconclusive; Six1-Eya2 inh: -1

What do the screens show for `CCC1(C)CN=C(c2ccccc2)NC1` (stereo unspecified)?
JMJD2A Tudor: 35µM*; CtBP-E1A inh: 7; HP1b chromo inh: 10%; Six1-Eya2 inh: 0

What do the screens show for `O=[N+]([O-])c1ccc(CN2CCN(c3nc4ccccc4s3)CC2)cc1`?
JMJD2A Tudor: -5%; BAZ2B block: inconclusive; CtBP-E1A inh: -16; HP1b chromo inh: -17%; Six1-Eya2 inh: -6

Results for O=C(COC(=O)C1CC2C=CC1C2)NCc1ccco1 (stereo unspecified) ?
JMJD2A Tudor: 40µM*; BAZ2B block: 28µM*; CtBP-E1A inh: 1; TDP1 inh: 28µM*; HP1b chromo inh: 79µM*; Six1-Eya2 inh: inconclusive

How did O=C(OCC(=O)N1CCc2ccccc21)c1ccc[nH]c1=O do in these assays?
JMJD2A Tudor: 14µM*; BAZ2B block: -10%; CtBP-E1A inh: -24; TDP1 inh: -2%; HP1b chromo inh: 0%; Six1-Eya2 inh: 2

How did COc1ccc(Cn2c(CCC(=O)Nc3ccc(OC)c(Cl)c3)nc3cccnc32)cc1 do in these assays?
JMJD2A Tudor: 3%; BAZ2B block: -11%; TDP1 inh: 6%; HP1b chromo inh: 20%

What do the screens show for `O=c1cc(CSc2ccc(Cl)cc2)[nH]c2[nH]n(-c3ccccc3)c(=O)c12`?
JMJD2A Tudor: inconclusive; BAZ2B block: 35µM*; CtBP-E1A inh: 1; HP1b chromo inh: inconclusive; Six1-Eya2 inh: -4

What do the screens show for `CCN1C(=O)/C(=C\N(C)C)NC1=S`?
JMJD2A Tudor: -20%; BAZ2B block: -6%; CtBP-E1A inh: 3; TDP1 inh: 5%; HP1b chromo inh: 36%; Six1-Eya2 inh: 0

Results for O=C1C=CC2(OCCCO2)C(Br)=C1CO ?
TDP1 inh: -3%

Results for O=C(NNC(=S)NC(=O)c1cccs1)c1ccc(O)cc1 ?
JMJD2A Tudor: -22%; BAZ2B block: 0%; CtBP-E1A inh: -17; TDP1 inh: 11%; HP1b chromo inh: 50%; Six1-Eya2 inh: -5

Results for CN(C)CCCN1c2ccccc2Sc2ccc(Cl)cc21 ?
JMJD2A Tudor: 20µM*; BAZ2B block: 40µM*; CtBP-E1A inh: inconclusive; TDP1 inh: 11%; HP1b chromo inh: inconclusive; Six1-Eya2 inh: -1

Results for CCn1c(-c2cccn(Cc3ccccc3)c2=O)n[nH]c1=S ?
JMJD2A Tudor: inconclusive; BAZ2B block: -2%; CtBP-E1A inh: -4; TDP1 inh: inconclusive; HP1b chromo inh: 18%; Six1-Eya2 inh: -3

Compound activity as filed in PubChem BioAssay.
